Source: PubChem BioAssay
DT40 TDP1 CPT: growth inhibition of DT40 Tdp1-/-;hTDP1 cells with camptothecin (screen for TDP1 inhibitors); chicken DT40 Tdp1-/-;hTDP1 cells + 20 nM CPT, ATP luminescence, 48 h; Potency, µM (highest dose often 46.2 µM), for the others: at the highest dose activity change, negative = growth inhibition, hits mostly inhibitors; 420,000 tested, 12% active; AID 686979; further: on the % scale 0 is the no-effect control and ±100 the full control effect; nearly all actives have a fitted effect of over 55% in size
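Chicken DT40 Tdp1-/- cells complemented with human TDP1, 400 cells/well, exposed to compounds plus 20 nM camptothecin for at least 48 h at 37 C; viability read as ATP content by CellTiter-Glo luminescence.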
DT40 TDP1 no CPT: qHTS for Inhibitors of human tyrosyl-DNA phosphodiesterase 1 (TDP1): qHTS in cells in absence of CPT; AID 686978, 2013; DT40 Tdp1-/- hTDP1 cells, no CPT, ATP luminescence, 48 h; 420,000 tested, 15% active; Potency, µM (top dose mostly 46.2 µM), for the others: at the top dose activity change, negative = growth inhibition, most hits filed as inhibitors; further: on the % scale 0 is the no-effect control and ±100 the full control effect; nearly all actives have a fitted effect of over 55% in size
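Seeded 400 DT40-hTDP1 cells/well (vehicle DMSO, no 20 nM CPT); pinned compounds; ≥48 hr at 37 °C; CellTiter-Glo luminescence as viability measure.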
HepG2 viability: kills HepG2 cells in TGF-b inhibitor counter-screen. HepG2 CAGA-GFP viability, ATP luminescence, 18 h. Potency, µM (highest dose often 46.1 µM), for inactives: at the highest dose activity change, negative = cytotoxicity, actives largely listed as cytotoxic. 410,000 tested, 0.76% active. AID 588856
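CellTiter-Glo luminescence gave cytotoxicity after 18 hours at 37 degrees C. The cells were HepG2 CAGA-GFP in 1% FBS DMEM, stimulated with 500 pg/mL TGF-beta after compound addition. %Activity was normalised to no-cell wells (complete cell-killing) and DMSO (no toxicity), and curves were fitted and classified.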
HT1080-NT tox: kills 2HG-producing HT-1080-NT fibrosarcoma cells | HT-1080-NT fibrosarcoma viability, CellTiter-Glo ATP luminescence, 48 h | Potency, µM (top dose mostly 46.1 µM), inactives show at the top dose activity, negative = less viability, usual class: cytotoxic | 360,000 tested, 1.6% active;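 further: NT is the 2HG producing partner of a matched IDH1 knockdown line; 0% = DMSO-treated cells and -100% = media-only wells without cells; nearly all actives have a fitted effect of over 55% in size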
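HT-1080-NT; 750 cells/well; 5% FBS RPMI; 48 h compound, 37 degrees C; CellTiter-Glo luminescence; curve fitting and curve-class assignment.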
HT1080 IDH1KD tx: HT-1080 IDH1 knockdown cell toxicity (counter line) | HT-1080 IDH1 knockdown viability, ATP luminescence, 48 h | Potency, µM (highest dose often 46.1 µM), inactives show top-dose activity, negative = toxicity, usual class: cytotoxic | 360,000 tested, 2% active | AID 686971;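 further: 0% = DMSO wells and -100% = cell-free medium wells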
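Knockdown cells (IDH1KD HT-1080) received compounds 2 h after plating at 750 cells/well and were kept 48 h at 37 °C in 5% FBS RPMI. A CellTiter-Glo luminescence read gave % activity for curve fitting.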
TGFb inhibitor: inhibitors of TGF-b signaling; HepG2 CAGA-GFP TGF-b/SMAD3 reporter, GFP fluorescence, 18 h; TGF-beta stimulated, 500 pg/mL final; Potency, µM (doses to about 46.1 µM), for inactives: at the top dose activity, negative = inhibition, actives largely listed as inhibitors; 410,000 tested, 1.2% active; AID 588855; further: on the % scale 0 is the no-effect control and ±100 the full control effect; nearly all actives have a fitted effect of over 65% in size
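Smad-responsive CAGA-GFP expression was quantified in HEPG2 cells exposed to compounds and 500 pg/mL final TGF-beta for 18 h at 37 degrees C; unstimulated wells defined full inhibition.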
* marks the source's active call; other numbers are inactive results; ! = not confirmed by another sample; [ ] = remark or other dose. Most compounds without a hit are left out; they make up all but 17% or so of the library. The call rests on the fitted dose curve; in most records, active means well fitted curve in the direction sought with a large enough effect; inconclusive means small, poorly fitted or top-dose-only effect, or another doubt; inactive means no such curve, though single readings can be large; an effect the other way counts as inactive or inconclusive. Potency means the concentration at half of the fitted maximal effect.

`CC(C)NC(=O)c1cc(C2CCCCN2C(=O)c2ccc(Cl)cc2)on1` (stereo not drawn) gave DT40 TDP1 CPT -29.3%, DT40 TDP1 no CPT -11.4%, HepG2 viability -8.6%, HT1080-NT tox 18.4%, HT1080 IDH1KD tx 26.4% and TGFb inhibitor 2.1%.
CSCCNC(=O)C1(C)CCN1C(=O)c1cc(C)n(C)n1 (stereo not drawn) was read as DT40 TDP1 CPT -4.8%, DT40 TDP1 no CPT -2.2%, HepG2 viability -1.8%, HT1080-NT tox 23.9%, HT1080 IDH1KD tx 13.5% and TGFb inhibitor 12.8%.
`CCCCCCCCN1C(=O)[C@H](CC(=O)N2CCOCC2)C[C@@]2(C(=O)OCC)CCCC=C12` gave DT40 TDP1 CPT 11.6µM*, DT40 TDP1 no CPT 9.2µM*, HT1080-NT tox inconclusive and HT1080 IDH1KD tx inconclusive.
CCOC(=O)c1[nH]c2ccccc2c1NC(=O)c1cc(Cl)ccc1Cl was read as DT40 TDP1 CPT inconclusive, DT40 TDP1 no CPT -24.9%, HepG2 viability -42.2% and TGFb inhibitor -22.4%.
O=C(CCC(=O)N1CCN(c2ccccc2F)CC1)N1CCN(c2ccc(F)cc2)CC1 was read as DT40 TDP1 CPT inconclusive, DT40 TDP1 no CPT 16.4µM*, HepG2 viability 11.0%, HT1080-NT tox -1.2%, HT1080 IDH1KD tx -24.5% and TGFb inhibitor 0.0%.
Screening O=C(NC1CCCCCCC1)C1c2ccccc2C(=O)N1Cc1cccs1 (stereo not drawn) returned DT40 TDP1 CPT 13µM*, DT40 TDP1 no CPT inconclusive, HepG2 viability -17.3%, HT1080-NT tox -4.4%, HT1080 IDH1KD tx -8.9% and TGFb inhibitor -4.1%.
`Cc1ccc(S(=O)(=O)N2CCC(C(=O)NNC(=O)c3ccccc3O)CC2)cc1` gave DT40 TDP1 CPT inconclusive, DT40 TDP1 no CPT 14.6µM*, HepG2 viability -39.9%, HT1080-NT tox -26.0%, HT1080 IDH1KD tx inconclusive and TGFb inhibitor -14.9%.
`CCCCCCCCCCCCC/C=C/[C@@H](O)[C@@H](N)CO` gave DT40 TDP1 CPT 9.2µM*!, DT40 TDP1 no CPT 11.6µM*!, HepG2 viability 0.2%, HT1080-NT tox inconclusive, HT1080 IDH1KD tx -2.2% and TGFb inhibitor 15.9%.
`Cc1n[nH]c(C)c1S(=O)(=O)N1CCCC(C(=O)Nc2ccc(Cl)cc2)C1` (stereo not drawn) gave DT40 TDP1 CPT inconclusive, DT40 TDP1 no CPT 7.31µM*, HepG2 viability -4.5% and TGFb inhibitor inconclusive.
`CCCOC(=O)CSc1ncnc2sc3c(c12)CCC(C)C3` (stereo not drawn) gave DT40 TDP1 CPT -18.4%, DT40 TDP1 no CPT -23.9%, HepG2 viability -6.4% and TGFb inhibitor 2.9%.
For COCC1CCCN(C(=O)c2cc(COc3ccc4ncccc4c3)on2)C1 (stereo not drawn) the results were DT40 TDP1 CPT 7.31µM*, DT40 TDP1 no CPT 5.8µM*, HepG2 viability -2.8%, HT1080-NT tox 6.6%, HT1080 IDH1KD tx -24.7% and TGFb inhibitor inconclusive.
For CC(=O)Nc1c(C)nn(-c2ccccc2)c1N1CCC(C(=O)Nc2cccc(C(F)(F)F)c2)CC1 the results were DT40 TDP1 CPT inconclusive, DT40 TDP1 no CPT inconclusive, HepG2 viability -15.8% and TGFb inhibitor -28.9%.
`CCn1c(SCc2ccc(C#N)cc2)nnc1-c1cccc(Cl)c1` gave DT40 TDP1 CPT -10.2%, DT40 TDP1 no CPT -26.8%, HepG2 viability -5.0%, HT1080-NT tox -4.6%, HT1080 IDH1KD tx 5.2%[9.24 µM] and TGFb inhibitor -3.1%.
For O=C(Nc1ccccc1)/C(=C/c1cccnc1)NC(=O)c1ccccc1 the results were DT40 TDP1 CPT 16.3%, DT40 TDP1 no CPT 5.9%, HepG2 viability 2.3%, HT1080-NT tox -8.7%, HT1080 IDH1KD tx 4.4% and TGFb inhibitor 7.4%.
Screening O=C(Nc1cccc([N+](=O)[O-])c1)c1ccc2ccccc2c1O returned DT40 TDP1 CPT 23.1µM*, DT40 TDP1 no CPT 14.6µM*, HepG2 viability -30.7%, HT1080-NT tox inconclusive, HT1080 IDH1KD tx inconclusive and TGFb inhibitor inconclusive.
`COc1ccc(CNC(=O)c2ccc3c(c2)CCN3S(=O)(=O)c2ccccc2)cc1` gave DT40 TDP1 CPT 11.6µM*, DT40 TDP1 no CPT 18.4µM*, HepG2 viability -7.2% and TGFb inhibitor -24.5%.
CC(C)(C)c1ccc(C(=O)N/N=C/c2ccc(OCCCF)cc2)cc1 was read as DT40 TDP1 CPT 2.1%, DT40 TDP1 no CPT -24.7%, HepG2 viability -12.4%, HT1080-NT tox -8.2%, HT1080 IDH1KD tx -2.9% and TGFb inhibitor -5.2%.
Screening CC1=C(C(=O)N2CCOCC2)CC(CC(=O)NCCCCc2ccccc2)C(=O)N1CCC1=CCCCC1 (stereo not drawn) returned DT40 TDP1 CPT inconclusive, DT40 TDP1 no CPT inconclusive, HepG2 viability -39.3%, HT1080-NT tox 2.8%, HT1080 IDH1KD tx 1.4% and TGFb inhibitor inconclusive.
COc1ccc(S(=O)(=O)N2CCC(C(=O)O)(c3ccccc3)CC2)cc1 was read as DT40 TDP1 CPT 5.1%, DT40 TDP1 no CPT 12.8%, HepG2 viability 20.1%, HT1080-NT tox 13.8%, HT1080 IDH1KD tx 17.2% and TGFb inhibitor 6.2%.
`CC(C)Oc1ccccc1-c1nc(SCC(=O)c2ccc(F)cc2)n[nH]1` gave DT40 TDP1 CPT 20.6µM*, DT40 TDP1 no CPT 16.4µM*, HepG2 viability -37.5% and TGFb inhibitor -26.8%.
Screening O=C(OC1C2CCC1C1CN(CCc3ccccc3)CC12)c1ccccc1 (stereo not drawn) returned DT40 TDP1 CPT inconclusive, DT40 TDP1 no CPT 16.4µM*, HepG2 viability -9.2%, HT1080-NT tox -11.3%, HT1080 IDH1KD tx -17.6% and TGFb inhibitor -0.7%.
CN(C)c1ncc2nc(-c3cccc(C#N)c3)c(=O)n(C[C@H]3CCCO3)c2n1 was read as DT40 TDP1 CPT -5.6% and DT40 TDP1 no CPT -0.1%.
CC(/C=N/NC(=O)c1cc(-c2ccc(C)o2)[nH]n1)=C\c1ccccc1 was read as DT40 TDP1 CPT 14.6µM*, DT40 TDP1 no CPT 16.4µM*, HepG2 viability -36.6%, HT1080-NT tox -13.1%, HT1080 IDH1KD tx -4.9% and TGFb inhibitor -25.4%.
`COc1ccc(-n2c(C)nc3sc4c(c3c2=O)CCC4)cc1` gave DT40 TDP1 CPT -16.7%, DT40 TDP1 no CPT inconclusive, HepG2 viability -9.8%, HT1080-NT tox -1.9%, HT1080 IDH1KD tx -27.6% and TGFb inhibitor 6.0%.
For O=C1N[C@@H](c2ccccc2)COC(=O)[C@@H](Cc2ccc(F)cc2)CC/C=C/C[C@H]1CC(=O)N(CCO)Cc1ccccc1 the results were DT40 TDP1 CPT 11.6µM*, DT40 TDP1 no CPT 9.2µM*, HepG2 viability -27.4%, HT1080-NT tox inconclusive, HT1080 IDH1KD tx inconclusive and TGFb inhibitor inconclusive.
